Screening data deposited in PubChem by National Center for Advancing Translational Sciences (NCATS).
Only some compounds are listed: those with a hit (about 17% of all), similar ones and a draw of the others.
HepG2 tox: HepG2 cytotoxicity, counter-screen for TGF-b inhibitors. HepG2 CAGA-GFP viability, ATP luminescence, 18 h. Potency, µM (titrated, usually from 46.1 µM), for inactives: at the highest dose activity change, negative = cytotoxicity, most hits filed as cytotoxic. 410,000 compounds, 0.76% hits. AID 588856
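HepG2 CAGA-GFP cells (1000/well, DMEM with 1% FBS) received compound, then TGF-beta at 500 pg/mL final, and were incubated 18 hours at 37 degrees C. Viability was read by CellTiter-Glo luminescence. Media-only wells were set as complete cell-killing and DMSO as no toxicity.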
TGFb SMAD3 inh: blocks TGF-b signaling. HepG2 CAGA-GFP TGF-b/SMAD3 reporter, GFP fluorescence, 18 h; TGF-beta stimulated, 500 pg/mL final. Potency, µM (series often up to 46.1 µM), for inactives: at the highest dose activity, negative = inhibition, actives largely listed as inhibitors. 410,000 compounds, 1.2% hits. AID 588855; note: % is set by controls: 0 for no effect and ±100 for the full control effect; nearly all actives have a fitted effect of over 65% in size
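First, reporter cells (HEPG2 CAGA-GFP) rested 2 h at 37 degrees C. Next, compounds were pinned in and TGF-beta added to 500 pg/mL final. After 18 h, GFP was imaged per cell and summed per well.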
DT40 TDP1 CPT: growth inhibition of DT40 Tdp1-/-;hTDP1 cells with camptothecin (screen for TDP1 inhibitors); chicken DT40 Tdp1-/-;hTDP1 cells + 20 nM CPT, ATP luminescence, 48 h; 420,000 compounds, 12% hits; Potency, µM (series often up to 46.2 µM), inactives show top-dose activity change, negative = growth inhibition, actives largely listed as inhibitors; AID 686979; note: % is set by controls: 0 for no effect and ±100 for the full control effect; nearly all actives have a fitted effect of over 55% in size
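Chicken DT40 Tdp1-/- cells complemented with human TDP1, 400 cells/well, exposed to compounds plus 20 nM camptothecin for at least 48 h at 37 C; viability read as ATP content by CellTiter-Glo luminescence.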
TDP1 cell noCPT: qHTS for Inhibitors of human tyrosyl-DNA phosphodiesterase 1 (TDP1): qHTS in cells in absence of CPT. 420,000 compounds, 15% hits. Potency, µM (series often up to 46.2 µM), inactives show at the top dose activity change, negative = growth inhibition, usual class: inhibitors. AID 686978, 2013. DT40 Tdp1-/- hTDP1 cells, no CPT, ATP luminescence, 48 h; note: % is set by controls: 0 for no effect and ±100 for the full control effect; nearly all actives have a fitted effect of over 55% in size
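Cells were dispensed at 400 per well, compounds added by pin tool, plates incubated ≥48 hr at 37 °C, then CellTiter-Glo added for 30 min at room temperature before luminescence reading. Line: DT40 Tdp1-/- complemented with hTDP1; camptothecin omitted.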
ATXN2 expr inh: reduces ATXN2 reporter expression in HEK-293 cells; 360,000 compounds, 0.72% hits; HEK-293 ATXN2-luciferase reporter, luminescence, 24 h; Potency, µM (top dose mostly 57 µM), inactives show at the top dose activity change, negative = inhibition, hits mostly inhibitors; note: % is set by controls: 0 for no effect and ±100 for the full control effect; nearly all actives have a fitted effect of over 55% in size
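ATXN2-luciferase reporter cells (luciferase flanked by upstream and downstream ATXN2 gene portions) were treated 24 h at 37 °C with compounds at up to 57 uM. SteadyGlo luminescence gave expression; GF-AFC fluorescence gave viability.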
S2 tox: reduces viability in counter-screen for ATXN expression inhibitors. S2 cells (HEK-293 line with an ATXN2-luciferase reporter) viability, CellTiter-Fluor protease fluorescence, 24 h. Potency, µM (series often up to 56.7 µM), usual class: cytotoxic. 400,000 compounds, 0.49% hits; note: nearly all actives have a fitted effect of over 40% in size
* marks the source's active call; other numbers are inactive results; i = inactive; ? = inconclusive; / = no result shown. Calls come from the whole dose curve; as a rule, active = well fitted curve in the direction sought with a large enough effect; inconclusive = small, poorly fitted or top-dose-only effect, or another doubt; inactive = no such curve, though single readings can be large; an effect the other way counts as inactive or inconclusive. Potency is the fitted concentration of half-maximal effect.

SMILES	HepG2 tox	TGFb SMAD3 inh	DT40 TDP1 CPT	TDP1 cell noCPT	ATXN2 expr inh	S2 tox
COc1cc(/C=C/C(=O)N(C)CC(=O)Nc2ccccc2Br)cc2c1OCCO2	-18.5%	-18.5%	?	?	23.4%	i
CCOCCCNC(=O)C1CCN(c2nn3cc(-c4ccc(F)cc4)nc3s2)CC1	5.3%	-14.8%	20.6µM*	14.6µM*	/	/
CC(=O)Nc1ccc(S(=O)(=O)N2CCN(S(=O)(=O)c3ccccc3)CC2)cc1	-1.4%	-2.0%	-0.2%	11.5%	-3.2%	i
NC(=O)c1ccsc1NC(=O)c1ccc([N+](=O)[O-])o1	-1.6%	?	13µM*	8.2µM*	1.4%	i
C[N+](C)(CCCCCC[N+](C)(C)C1c2ccccc2-c2ccccc21)C1c2ccccc2-c2ccccc21	/	/	?	?	/	i
Cc1cccc2cc3c(nc12)SC(=NCC1CCCO1)N(Cc1ccco1)C3 (centres undefined)	-82.6%	?	?	23.1µM*	-19.0%	i
CC12CCC(=O)N1C(C(=O)Nc1ccc(S(=O)(=O)N3CCCCC3)cc1)CS2 (centres undefined)	-1.1%	-18.6%	-13.0%	-4.2%	-0.5%	i
CC(=O)c1ccc(NC(=O)CC2S/C(=N/N=C3CCCCCC3)NC2=O)cc1 (centres undefined)	-1.3%	-4.7%	4.3%	5.0%	-1.5%	i
Cc1cc(C(=O)NC2CCCCCC2)c2ccccc2n1	-16.4%	-11.2%	-13.8%	-11.6%	9.9%	i
Cc1cc2nc(-c3ccc(F)cc3)c(Cc3ccccc3)n2c(C)c1Br	-31.7%	-38.0%	20.6µM*	20.6µM*	49.5%	i
COc1ccc(-c2cc(NC=O)c3ncc(-c4cccc(C(=O)NCCN(C)C)c4)n3c2)cc1	-25.0%	?	?	?	?	i
CC(C)c1ccccc1OCC(O)CN1CCN(S(=O)(=O)c2ccc([N+](=O)[O-])cc2)CC1 (centres undefined)	-8.7%	-20.0%	?	8.2µM*	?	i
COc1cc2oc(=O)cc(-c3ccc(-c4ccc(CO)cc4)cc3)c2c(OC)c1OC	-30.3%	3.6%	20.6µM*	18.4µM*	2.2%	i
Cc1ccc2c(=O)n3c(nc2c1)C(C)NC(=O)c1cccnc1-3 (centres undefined)	2.7%	-7.6%	-18.7%	-3.9%	3.9%	i
Cc1ccc(C[n+]2ccccc2)cc1	-16.0%	-18.5%	8.2µM*	9.2µM*	6.5%	i
CCOC(=O)c1cnc(SSc2ncc(C(=O)OCC)c(N)n2)nc1N	6.3%	3.9%	23.1µM*	14.6µM*	/	i
COc1ccc(NS(=O)(=O)c2ccc3c(c2)n(C)c(=O)n3C)cc1	3.3%	-1.6%	-29.3%	-8.5%	1.4%	i
C[C@@H]1CC=C[C@H]2[C@H]1C(=O)N(Cc1ccccc1)[C@H]2c1ccc(F)c(/C=C/c2ccccc2)c1	-20.6%	?	8.2µM*	8.2µM*	-15.1%	i
S=c1[nH]c(=S)c2[nH]cnc2[nH]1	-5.5%	10.7%	-1.5%	5.9%	/	/
CS(=O)(=O)c1ccc(C(=O)OCC(=O)NC23CC4CC(CC(C4)C2)C3)cc1[N+](=O)[O-]	-99.4%	?	?	?	?	?
COCCn1ccc2c(OCC(=O)Nc3cccc(NC(C)=O)c3)cccc2c1=O	17.8µM*	-4.2%	-23.2%	-24.6%	2.7%	i
O=C(Nc1nc(-c2cc3ccccc3oc2=O)cs1)c1ccc(Br)o1	-28.3%	17.9%	-15.5%	-24.6%	5.9%	i
Cc1cc(C)c2cc(CN(Cc3ccco3)C(=S)NCC3CCCO3)c(=O)[nH]c2c1 (centres undefined)	-29.1%	-21.4%	18.4µM*	16.4µM*	-4.3%	i
COc1cccc(N2CCN(C(=O)CCn3nc(C)c(S(=O)(=O)N4CCCC4)c3C)CC2)c1	-7.9%	-16.1%	?	14.6µM*	-5.2%	i
C(#CCN1CCCC1)CC(c1ccccc1)c1ccccc1	-46.8%	?	?	16.4µM*	?	?
SMILES	HepG2 tox	TGFb SMAD3 inh	DT40 TDP1 CPT	TDP1 cell noCPT	ATXN2 expr inh	S2 tox
Cc1c(Cl)cccc1-n1ncc(C(=O)N2CCC(C)CC2)c1C1CCN(C(=O)OC(C)(C)C)CC1	-30.1%	-7.4%	?	20.6µM*	14.2%	i
Cc1ccc(S(=O)(=O)/C(C#N)=C/c2c(N3CCOCC3)nc3c(C)cccn3c2=O)cc1	28.8%	-11.0%	-6.0%	?	-3.0%	i
O=C(COC(=O)c1ccccc1O)NC12CC3CC(CC(C3)C1)C2	-6.1%	4.6%	11.6µM*	18.4µM*	13.1%	i
O=C(NCc1ccc(F)cc1)c1ccc2c(c1)nc1n2CCCCC1	-13.4%	-4.0%	-28.7%	?	/	/
Cc1cc(/C=C2\C=Cc3ccccc32)ccc1N(C)C	-77.6%	-1.8%	?	-20.7%	/	/
COC(=O)c1ccc(C(=O)Nc2ccc3nc(-c4cccnc4)[nH]c3c2)cc1	-2.9%	0.0%	-15.9%	5.17µM*	0.4%	i
Nc1nc(CSC(=S)N2CCN(c3ccccc3)CC2)nc(Nc2ccccc2)n1	14.1%	?	23.1µM*	?	-12.3%	i
COc1ccc(N(CC(=O)NCCC2=CCCCC2)S(C)(=O)=O)cc1	-36.2%	1.5%	-5.8%	-13.7%	-3.5%	i
COc1ccc(OC)c(/C=N/NC(=O)C(=O)N/N=C/c2cc(OC)ccc2OC)c1	20.7%	-5.4%	4.2%	?	-5.2%	i
COc1ccccc1C(=O)N/C(=C/c1cccc([N+](=O)[O-])c1)C(=O)Nc1cccc(C(=O)O)c1	14.5%	28.1%	20.6µM*	?	-16.9%	i
CC(C)CCNC(=O)c1cnc2sc(N3CCCCC3)nn2c1=O	-21.9%	-5.1%	?	?	?	i
O=C(c1ccc2c(c1)OCCO2)N1CCCC(CNS(=O)(=O)c2cccs2)C1 (centres undefined)	-4.1%	1.9%	0.9%	-3.5%	?	i
Cc1cccn2c(=O)c3cc(C(=O)NCCCOC(C)C)sc3nc12	-18.9%	-3.8%	?	20.6µM*	-3.8%	i
